# From PubChem
# CYP2C9 inhib: human CYP2C9 inhibition | P11712 | CYP2C9 Supersomes, luciferin-H conversion, luminescence | inhibition, % at 5 µM | 96,000 tested, 20% active | AID 777;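 active = blocking of liver enzyme CYP2C9 beyond about 50% at 5 µM, limit read from the data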
# EphB4 ephrin blk: blocks human EphB4 binding to ephrin-B2 | P54760 | EphB4 LBD / TNYL-RAW-Alexa532 peptide, fluorescence polarization | inhibition, % at 7 µM | 97,000 tested, 0.15% active | AID 720;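 active = inhibition above the screen-wide mean inhibition plus 3 SD, cut at about 15% in these data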;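 note: 0% = DMSO wells and 100% = excess unlabeled TNYL-RAW peptide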
# CYP2C9 activ: increases human cytochrome P450 2C9 activity | P11712 | recombinant CYP2C9, luciferin-H conversion, luminescence; stronger effect = higher value; factor 1 = untreated enzyme, 0 = blocked | activation factor at 5 µM | 96,000 tested, 1.4% active | AID 1024;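 active = activation factor of 2 or more for CYP2C9 at a 5 µM dose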;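 note: 0 = sulfaphenazole-blocked wells and 1 = vehicle-only wells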
# CYP2C19 inhib: blocks human cytochrome P450 2C19. P33261. CYP2C19 Supersomes, luciferin-H EGE luminescence, 30 min. inhibition, % at 5 µM. 96,000 tested, 21% active;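 active = CYP2C19 inhibition above a set limit at 5 µM in the primary screen, cut at about 50% in these data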;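 note: plate controls were negative control wells for no effect and 2.5 mM tranylcypromine positive control for full effect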
# Target sequence (P33261 whole entry, looked up): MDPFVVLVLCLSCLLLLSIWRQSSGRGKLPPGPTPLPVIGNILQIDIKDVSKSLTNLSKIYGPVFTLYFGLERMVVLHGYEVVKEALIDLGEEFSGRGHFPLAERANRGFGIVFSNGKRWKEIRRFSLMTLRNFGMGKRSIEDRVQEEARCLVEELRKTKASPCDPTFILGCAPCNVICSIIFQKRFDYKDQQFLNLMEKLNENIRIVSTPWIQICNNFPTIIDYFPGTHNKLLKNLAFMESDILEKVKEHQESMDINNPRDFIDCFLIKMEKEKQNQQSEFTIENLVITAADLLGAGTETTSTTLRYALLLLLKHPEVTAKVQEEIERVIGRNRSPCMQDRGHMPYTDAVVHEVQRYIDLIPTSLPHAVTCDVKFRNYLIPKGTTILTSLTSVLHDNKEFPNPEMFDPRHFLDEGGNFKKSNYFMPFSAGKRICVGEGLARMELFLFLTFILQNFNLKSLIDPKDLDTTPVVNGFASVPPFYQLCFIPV
# CYP2C19 act: cytochrome P450 2C19 (human) activation | activation factor at 5 µM | P33261 | 96,000 tested, under 10 active | recombinant CYP2C19, luciferin-H EGE luminescence; stronger effect = higher value; 0 = fully inhibited enzyme, 1 = untreated enzyme;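 active = activation factor of at least 2 at 5 µM in the primary screen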;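 note: 0 = wells with 2.5 mM tranylcypromine and 1 = vehicle-only wells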
# * marks the source's active call; other numbers are inactive results; / = no result given. Only some compounds are listed: those with a hit (about 27% of all), similar ones and a draw of the others.
SMILES,CYP2C9 inhib,EphB4 ephrin blk,CYP2C9 activ,CYP2C19 inhib,CYP2C19 act
O=C1CC(N2CCN(Cc3ccc4c(c3)OCO4)CC2)C(=O)N1c1cccc(Cl)c1 (stereo not given),-23,-2,1.2,-19,1.2
O=C(CN(C(=O)Cn1nnc(-c2cccs2)n1)c1ccc2c(c1)OCCO2)NCC1CCCO1 (stereo not given),88*,1,0.1,33,0.7
CCN1CCCC1CN=Cc1c(O)n(-c2ccccc2)c(=O)c2ccccc12 (stereo not given),3,-5,1,2,1
COCCNC(=O)CCCCCn1c(=S)[nH]c2ccccc2c1=O,-14,1,1.1,1,1
Cc1ccc2c(c1)N(C(=O)CSc1nncn1C)C(C)(C)c1ssc(=S)c1-2,48,-7,0.5,67*,0.3
COc1ccc(OC)c(-n2nnnc2SCC(=O)NCc2ccc3c(c2)OCO3)c1,60*,6,0.4,81*,0.2
CCc1noc2c1/C(=N\O)CC(c1ccccc1)C2 (stereo not given),72*,6,0.3,76*,0.2
CCCC(=O)Nc1cc(-c2nn(C)c(=O)c3ccccc23)ccc1N1CCCCC1,/,3,/,/,/
O=C(CCl)N(c1ccc(Cl)cc1)c1c[nH]c2ccccc12,82*,-2,0.2,90*,0.1
CCOC(=O)c1c(C)[nH]c(C(=O)OCc2c(C)noc2C)c1C,80*,-5,0.2,50*,0.5
O=C(CN1CCCCCC1)Nc1ccc(F)c(F)c1,/,4,/,/,/
Cc1ccc(CS(=O)(=O)Cc2ccc(C(=O)NCc3ccccn3)o2)cc1,3,2,1,12,0.9
O=C(CSc1nnc(-c2ccccc2)c(-c2ccccc2)n1)N1CCc2ccccc21,41,3,0.6,6,0.9
CN(c1ccccc1C(=O)Nc1ccccc1C(=O)NCc1ccco1)S(C)(=O)=O,47,15*,0.5,29,0.7
CCN(CC)S(=O)(=O)c1ccc2[nH]cc(C(=O)NCCN3CCCCCC3)c(=O)c2c1,-1,4,1,-8,1.1
Cn1c(SC2C(=O)CC(C)(C)CC2=O)nnc1-c1ccco1,2,/,1,2,1
CC1(C)CC(=O)c2sc(NC(=O)c3ccco3)nc2C1,29,-4,0.7,11,0.9
COc1ccc(OC)c(C(=O)/C=C/c2ccccc2C(F)(F)F)c1,27,-6,0.7,24,0.8
CCCc1ccc(-c2cc(C(=O)NCCc3ccc(S(N)(=O)=O)cc3)c3ccccc3n2)cc1,98*,6,0,45,0.6
O=C(Oc1ccc2[nH]cc(CCN3C(=O)c4ccccc4C3=O)c2c1)c1ccco1,76*,-4,0.2,24,0.8
O=C(c1cc(-c2cccnc2)nc2ccc(Br)cc12)N1CCN(c2ncccn2)CC1,58*,/,0.4,34,0.7
Cc1ccccc1NC(=O)N1CCCC(c2nc(-c3ccc(F)cc3)no2)C1 (stereo not given),70*,8,0.3,54*,0.5
Cc1ccccc1-n1nnnc1SCc1ncc(-c2ccccc2)o1,82*,-4,0.2,31,0.7
C=CCn1c(N)c(C(=O)N2CCN(C)CC2)sc1=S,18,2,0.8,44,0.6
CCOc1ccc(N(CC)C(=O)CCNC(=O)Cn2ccc3ccccc3c2=O)cc1,5,8,0.9,37,0.6
SMILES,CYP2C9 inhib,EphB4 ephrin blk,CYP2C9 activ,CYP2C19 inhib,CYP2C19 act
Cc1c(C(=O)NCc2ccco2)oc2ccc(S(=O)(=O)N3CCC4(CC3)OCCO4)cc12,40,3,0.6,14,0.9
CCOc1ccc(C2/C(=C(\O)c3cccc(OC)c3)C(=O)C(=O)N2c2cc(C)on2)cc1OC (stereo not given),20,/,0.8,-12,1.1
NC(=O)c1sc2nc3c(c(-c4ccc(Cl)cc4)c2c1N)CCCC3,17,2,0.8,-3,1
Cc1ccc(C2N(c3ccc(F)cc3)C(=O)C3CCCN32)cc1 (stereo not given),32,-4,0.7,50*,0.5
COC(=O)c1cccc(NC(=O)CSc2nnc(C)n2Cc2ccccc2)c1,89*,/,0.1,70*,0.3
Cc1onc(-c2ccccc2Cl)c1C(=O)N1CCc2ccccc21,34,-5,0.7,69*,0.3
O=C(CSc1nnnn1-c1ccc2c(c1)OCCO2)N1CCc2ccccc21,-35,-1,1.3,3,1
CC/C(=N\OC(=O)c1ccc(OC(C)C)cc1)c1ccc(C)cc1,62*,-5,0.4,73*,0.3
N#Cc1c(NC(=O)CSc2nnc(-c3ccco3)n2-c2ccccc2)sc2c1CCC2,30,3,0.7,9,0.9
